According to the supplement of paper PMC10849652:
The full data set covers some 8,800 targets. This sample favours those with a hit. About 0.5% of all pairs of compound and target were hits. Unmarked numbers belong to inactive results.

These targets were tested with C1=CC=C(C=C1)[C@H](COC2=CC3=C(C=C2)NC(=O)N3)NC(=O)C4=CC=CN(C4=O)CC5=CC(=C(C=C5)F)F (assay: log2 fold change, soluble protein after heating vs DMSO (PISA); higher = thermal stabilisation; K562 lysate, 10 uM; active = over 0.2 and 3.5 SD of the protein, either way, in both replicates (recomputed)).
Method in brief: (§1)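 Following dounce homogenisation of K562 pellets in PBS pH 7.4 with 1 mM MgCl2, crude extract at 1 mg/mL protein was incubated for 30 min with 10 μM compound. Aliquots were then heated for 3 min over 48°C-58°C and pooled, NP-40 was added to 0.5% at 4°C, and soluble protein was recovered as the supernatant at 21,000xg for 90 min. Channel-sum-equalised TMTpro 16plex LC-MS/MS quantified this protein. Each value, from duplicates, is a log-two fold change in thermal stability relative to solvent controls.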

Chain of UniProt Q96AX1 (Q96AX1 whole entry, looked up): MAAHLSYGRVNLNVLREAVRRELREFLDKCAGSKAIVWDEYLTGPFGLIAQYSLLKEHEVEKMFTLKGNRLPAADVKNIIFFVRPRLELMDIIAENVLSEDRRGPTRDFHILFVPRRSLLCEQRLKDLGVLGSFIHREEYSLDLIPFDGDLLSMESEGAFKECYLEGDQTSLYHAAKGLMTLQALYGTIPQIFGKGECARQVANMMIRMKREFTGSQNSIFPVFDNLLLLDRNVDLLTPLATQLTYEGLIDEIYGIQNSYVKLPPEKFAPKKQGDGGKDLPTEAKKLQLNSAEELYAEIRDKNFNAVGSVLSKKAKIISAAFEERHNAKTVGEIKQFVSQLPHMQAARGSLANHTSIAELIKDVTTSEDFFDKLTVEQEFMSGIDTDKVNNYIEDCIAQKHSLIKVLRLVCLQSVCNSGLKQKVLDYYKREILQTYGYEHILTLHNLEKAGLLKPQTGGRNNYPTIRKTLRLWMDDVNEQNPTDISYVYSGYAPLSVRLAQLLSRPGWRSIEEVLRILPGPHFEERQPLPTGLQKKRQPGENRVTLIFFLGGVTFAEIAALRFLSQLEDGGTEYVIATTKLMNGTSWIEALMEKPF
Chain of UniProt Q9UL40 (Q9UL40 whole entry, looked up): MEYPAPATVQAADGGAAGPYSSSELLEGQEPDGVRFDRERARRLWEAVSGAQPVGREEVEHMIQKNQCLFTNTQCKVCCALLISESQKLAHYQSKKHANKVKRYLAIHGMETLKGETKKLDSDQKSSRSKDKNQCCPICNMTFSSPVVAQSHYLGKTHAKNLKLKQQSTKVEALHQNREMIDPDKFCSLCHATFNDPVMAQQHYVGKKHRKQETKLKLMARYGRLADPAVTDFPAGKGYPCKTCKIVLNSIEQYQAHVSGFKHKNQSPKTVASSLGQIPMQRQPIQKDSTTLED
Chain of UniProt Q96TA2 (Q96TA2 whole entry, looked up): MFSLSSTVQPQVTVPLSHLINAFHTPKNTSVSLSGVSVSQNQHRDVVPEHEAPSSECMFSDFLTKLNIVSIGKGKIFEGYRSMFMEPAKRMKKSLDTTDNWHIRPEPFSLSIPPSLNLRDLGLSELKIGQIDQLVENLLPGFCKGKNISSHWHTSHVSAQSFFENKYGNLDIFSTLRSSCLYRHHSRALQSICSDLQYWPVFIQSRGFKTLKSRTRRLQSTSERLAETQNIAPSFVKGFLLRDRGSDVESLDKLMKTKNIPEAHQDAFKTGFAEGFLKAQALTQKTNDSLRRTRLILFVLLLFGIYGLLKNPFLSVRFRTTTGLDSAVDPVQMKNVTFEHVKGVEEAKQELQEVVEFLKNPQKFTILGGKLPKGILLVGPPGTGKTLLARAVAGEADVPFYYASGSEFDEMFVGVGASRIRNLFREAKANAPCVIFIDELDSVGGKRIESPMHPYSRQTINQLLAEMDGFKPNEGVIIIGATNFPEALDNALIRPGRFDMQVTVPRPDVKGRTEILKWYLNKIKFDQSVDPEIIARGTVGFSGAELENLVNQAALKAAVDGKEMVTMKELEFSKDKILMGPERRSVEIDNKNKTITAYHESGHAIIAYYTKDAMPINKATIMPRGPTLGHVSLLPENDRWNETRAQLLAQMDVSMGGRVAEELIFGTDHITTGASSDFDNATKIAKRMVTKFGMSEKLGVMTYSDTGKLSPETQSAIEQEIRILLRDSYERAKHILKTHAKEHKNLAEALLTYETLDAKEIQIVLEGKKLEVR
Chain of UniProt P50552 (P50552 whole entry, looked up): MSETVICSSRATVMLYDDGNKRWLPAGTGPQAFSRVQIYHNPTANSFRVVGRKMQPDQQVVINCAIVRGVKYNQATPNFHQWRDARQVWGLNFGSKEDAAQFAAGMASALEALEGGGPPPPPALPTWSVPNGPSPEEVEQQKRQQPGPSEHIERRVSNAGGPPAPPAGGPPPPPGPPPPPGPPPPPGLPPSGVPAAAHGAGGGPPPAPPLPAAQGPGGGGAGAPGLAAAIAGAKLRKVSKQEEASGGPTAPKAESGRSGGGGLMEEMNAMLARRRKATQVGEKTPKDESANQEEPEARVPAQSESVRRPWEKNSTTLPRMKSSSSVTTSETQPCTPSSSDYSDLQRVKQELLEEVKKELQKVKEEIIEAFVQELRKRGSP
Chain of UniProt Q5MNZ9 (Q5MNZ9 whole entry, looked up): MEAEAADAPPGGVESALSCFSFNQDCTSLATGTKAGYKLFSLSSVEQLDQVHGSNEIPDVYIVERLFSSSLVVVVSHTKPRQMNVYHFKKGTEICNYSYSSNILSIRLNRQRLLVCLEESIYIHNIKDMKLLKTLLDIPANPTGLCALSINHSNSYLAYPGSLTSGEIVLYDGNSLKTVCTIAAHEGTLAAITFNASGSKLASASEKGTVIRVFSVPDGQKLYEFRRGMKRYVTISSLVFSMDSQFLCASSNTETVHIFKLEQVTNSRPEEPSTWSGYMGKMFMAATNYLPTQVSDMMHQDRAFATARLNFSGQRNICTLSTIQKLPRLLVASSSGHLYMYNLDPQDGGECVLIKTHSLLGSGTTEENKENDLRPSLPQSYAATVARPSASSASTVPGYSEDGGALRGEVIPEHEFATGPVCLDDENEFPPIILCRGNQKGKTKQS
Chain of UniProt P40337 (P40337 whole entry, looked up): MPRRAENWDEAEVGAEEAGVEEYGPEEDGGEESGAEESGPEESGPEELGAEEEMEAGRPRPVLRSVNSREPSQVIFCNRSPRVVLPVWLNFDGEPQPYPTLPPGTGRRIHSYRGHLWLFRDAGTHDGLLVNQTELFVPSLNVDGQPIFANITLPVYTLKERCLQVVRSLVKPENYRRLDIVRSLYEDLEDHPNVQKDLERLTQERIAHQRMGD
Chain of UniProt Q9Y484 (Q9Y484 whole entry, looked up): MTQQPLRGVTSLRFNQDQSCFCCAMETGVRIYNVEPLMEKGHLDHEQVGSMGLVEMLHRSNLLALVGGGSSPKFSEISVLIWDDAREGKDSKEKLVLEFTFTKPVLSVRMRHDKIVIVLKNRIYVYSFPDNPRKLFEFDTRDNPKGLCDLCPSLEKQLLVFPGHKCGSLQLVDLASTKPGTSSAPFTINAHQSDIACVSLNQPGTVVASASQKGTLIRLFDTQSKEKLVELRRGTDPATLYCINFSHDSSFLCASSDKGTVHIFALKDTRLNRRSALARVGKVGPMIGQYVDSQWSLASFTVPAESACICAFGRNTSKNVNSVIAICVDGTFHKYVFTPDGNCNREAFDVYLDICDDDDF
Chain of UniProt Q9BQA1 (Q9BQA1 whole entry, looked up): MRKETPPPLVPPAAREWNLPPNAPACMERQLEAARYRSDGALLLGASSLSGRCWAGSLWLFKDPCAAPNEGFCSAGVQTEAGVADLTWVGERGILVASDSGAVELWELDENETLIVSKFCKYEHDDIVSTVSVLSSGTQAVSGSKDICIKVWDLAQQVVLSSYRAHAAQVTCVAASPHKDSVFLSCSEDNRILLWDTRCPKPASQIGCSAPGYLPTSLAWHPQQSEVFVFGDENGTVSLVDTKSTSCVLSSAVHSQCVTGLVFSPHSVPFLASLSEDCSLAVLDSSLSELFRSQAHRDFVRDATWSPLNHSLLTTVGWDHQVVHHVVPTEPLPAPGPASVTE
Chain of UniProt Q9Y5T5 (Q9Y5T5 whole entry, looked up): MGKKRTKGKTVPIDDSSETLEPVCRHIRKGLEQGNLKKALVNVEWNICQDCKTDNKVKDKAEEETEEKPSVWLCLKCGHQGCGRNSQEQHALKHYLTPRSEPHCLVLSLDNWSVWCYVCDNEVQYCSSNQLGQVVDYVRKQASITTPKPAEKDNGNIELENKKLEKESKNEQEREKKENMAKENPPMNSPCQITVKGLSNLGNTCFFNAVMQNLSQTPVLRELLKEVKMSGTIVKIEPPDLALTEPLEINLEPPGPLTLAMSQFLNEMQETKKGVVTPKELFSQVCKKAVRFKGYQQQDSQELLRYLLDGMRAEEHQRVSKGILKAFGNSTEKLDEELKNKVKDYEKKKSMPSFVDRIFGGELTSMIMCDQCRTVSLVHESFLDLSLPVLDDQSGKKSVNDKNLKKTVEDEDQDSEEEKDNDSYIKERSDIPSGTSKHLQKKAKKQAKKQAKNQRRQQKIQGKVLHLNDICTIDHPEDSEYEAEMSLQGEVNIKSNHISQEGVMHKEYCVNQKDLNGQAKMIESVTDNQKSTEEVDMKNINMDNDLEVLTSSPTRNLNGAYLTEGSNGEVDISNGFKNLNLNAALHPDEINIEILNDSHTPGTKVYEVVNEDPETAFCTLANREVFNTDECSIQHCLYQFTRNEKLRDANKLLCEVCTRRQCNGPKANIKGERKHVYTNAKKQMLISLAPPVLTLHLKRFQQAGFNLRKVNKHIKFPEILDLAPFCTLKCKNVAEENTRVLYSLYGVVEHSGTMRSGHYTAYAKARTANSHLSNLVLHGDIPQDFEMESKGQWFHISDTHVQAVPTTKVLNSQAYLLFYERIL
Chain of UniProt P42768 (P42768 whole entry, looked up): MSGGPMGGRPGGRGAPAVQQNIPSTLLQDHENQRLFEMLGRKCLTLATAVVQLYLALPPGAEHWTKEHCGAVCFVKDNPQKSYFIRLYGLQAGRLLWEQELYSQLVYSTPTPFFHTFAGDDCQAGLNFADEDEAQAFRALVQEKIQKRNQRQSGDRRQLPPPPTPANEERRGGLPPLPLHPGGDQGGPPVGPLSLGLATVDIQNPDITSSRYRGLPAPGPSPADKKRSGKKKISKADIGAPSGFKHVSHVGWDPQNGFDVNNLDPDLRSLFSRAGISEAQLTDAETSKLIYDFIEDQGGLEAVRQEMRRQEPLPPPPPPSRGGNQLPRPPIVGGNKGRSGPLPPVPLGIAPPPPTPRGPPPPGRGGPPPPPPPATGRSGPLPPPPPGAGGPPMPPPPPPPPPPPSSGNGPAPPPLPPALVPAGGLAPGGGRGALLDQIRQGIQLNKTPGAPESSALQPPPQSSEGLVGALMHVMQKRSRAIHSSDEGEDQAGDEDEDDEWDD

Target	log2 fold change
YME1L1 (UniProt Q96TA2)	0.004
ZNF346 (UniProt Q9UL40)	0.031
ZYG11A (UniProt Q6WRX3)	-0.075
UTRN isoform 2 (UniProt P46939)	0.026
WDR45 isoform 2 (UniProt Q9Y484)	-0.024
WAS (UniProt P42768)	0.003
USP8 (UniProt P40818)	-0.018
VPS18 (UniProt Q9P253)	-0.014
WDR77 (UniProt Q9BQA1)	0.02
WIPI2 isoform 6 (UniProt Q9Y4P8)	0.092
VPS33A (UniProt Q96AX1)	0
USP16 (UniProt Q9Y5T5)	0.047
VHL (UniProt P40337)	0.165
ZNF644 (UniProt Q9H582)	0
WDR36 (UniProt Q8NI36)	0.006
VASP (UniProt P50552)	-0.005
UTP3 (UniProt Q9NQZ2)	-0.009
WIPI1 (UniProt Q5MNZ9)	0.094
VPS54 (UniProt Q9P1Q0)	-0.157

The targets below were run with CC1=C(SC2=C1C(=N[C@H](C3=NN=C(N32)C)CC(=O)N)C4=CC=C(C=C4)Cl)C in the same assay as above.
Method in brief: as §1

Target	log2 fold change
YME1L1 (UniProt Q96TA2)	-0.021
ZNF346 (UniProt Q9UL40)	-0.017
ZYG11A (UniProt Q6WRX3)	-0.13
UTRN isoform 2 (UniProt P46939)	0.037
WDR45 isoform 2 (UniProt Q9Y484)	0.061
WAS (UniProt P42768)	-0.006
USP8 (UniProt P40818)	0.016
VPS18 (UniProt Q9P253)	0.013
WDR77 (UniProt Q9BQA1)	0.012
WIPI2 isoform 6 (UniProt Q9Y4P8)	0.088
VPS33A (UniProt Q96AX1)	0.017
USP16 (UniProt Q9Y5T5)	-0.015
VHL (UniProt P40337)	0.004
ZNF644 (UniProt Q9H582)	0.003
WDR36 (UniProt Q8NI36)	0.001
VASP (UniProt P50552)	0.006
UTP3 (UniProt Q9NQZ2)	-0.035
WIPI1 (UniProt Q5MNZ9)	0.023
VPS54 (UniProt Q9P1Q0)	0.136
